Inconclusive results are not listed. A call without a number means that no potency is given here. Unmarked numbers belong to inactive results. Activity calls are given as the source filed them. Unless noted, the call rests on the fitted dose curve; in most records, active means well fitted curve in the direction sought with a large enough effect in the repeat runs; inconclusive means weak or mixed curves; inactive means no such curve, though single readings can be large; an effect the other way counts as inactive or inconclusive.
Assays:
[1] = biological target: Luciferin 4-monooxygenase (Photinus pyralis) (UniProt P08659); test: qHTS assay to identify small molecule inhibitors of firefly luciferase (AID 1224835); further: series mostly up to about 120 µM; nearly all actives have a fitted effect of over 25% in size
How it was run: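 Biochemical qHTS: compounds run as interplate titrations against purified firefly enzyme, with D-luciferin and ATP each at its KM concentration. Light output recorded by CCD imaging.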

[2] = biological target: Nuclear receptor subfamily 1 group I member 3 (Homo sapiens) (UniProt Q14994); test: qHTS assay to identify small molecule agonists of the constitutive androstane receptor (CAR) signaling pathway (AID 1224839);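 further: HepG2 cells stably carrying human CAR and a CYP2B6 luciferase reporter; series mostly up to about 92 µM; nearly all actives have a fitted effect of over 15% in size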
How it was run: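 HepG2 cells stably expressing hCAR and a CYP2B6-2.2kb luciferase reporter were treated with compounds at 15 concentrations plus 0.75 uM PK11195 (final) for 24 h at 37 C; luminescence was read after ONE-Glo addition.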

[3] = biological target: Thyrotropin receptor (Homo sapiens) (UniProt P16473); test: qHTS assay to identify small molecule agonists of the thyroid stimulating hormone receptor (TSHR) signaling pathway (AID 1224843; calls by dose curve; further: nearly all actives have a fitted effect of over 45% in size; further: potency means the concentration at half of the fitted maximal effect)
How it was run: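 Agonist-mode screen: TSHR HEK293 cells received test chemicals for half an hour at room temperature, then HTRF cAMP detection reagents for one hour prior to fluorescence measurement. Each chemical ran as a 15-concentration series, triplicated.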

[4] = qHTS assay to identify small molecule agonists of the constitutive androstane receptor (CAR) signaling pathway - cell viability counter screen (AID 1224836); further: nearly all actives have a fitted effect of over 45% in size; further: potency means the concentration at half of the fitted maximal effect
How it was run: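 HepG2 cells stably carrying hCAR and a CYP2B6-2.2kb reporter were plated 4 h, then given compounds at 15 concentrations plus PK11195 (final 0.75 uM). After 23 h at 37 C, viability was read by CellTiter-Fluor fluorescence.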

[5] = qHTS assay to identify small molecule antagonists of the constitutive androstane receptor (CAR) signaling pathway - cell viability counter screen (AID 1224837); further: nearly all actives have a fitted effect of over 45% in size; further: potency means the concentration at half of the fitted maximal effect
How it was run: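 Cells are seeded, rested 4 hr at 37 C/5% CO2, dosed with compound (15-point series) and 50 nM CITCO, incubated a further 23 hr, and then CellTiter-Fluor reagent is added before fluorescence is read. The line is HepG2 with stable hCAR and CYP2B6-2.2kb.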

[6] = qHTS assay to identify small molecule antagonists of the estrogen related receptor signaling pathway with the pleiotropic PPARgamma coactivator (PGC) from Tox21 10K library - cell viability counter screen (AID 1224840; active means well fitted cell-killing curve with a large enough effect in the repeat runs, not every such curve was filed as active; further: nearly all actives have a fitted effect of over 40% in size; further: potency means the concentration at half of the fitted maximal effect)
How it was run: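 Cell viability is measured by CellTiter-Fluor fluorescence in PGC/ERR cells that receive compounds after a 6-hour attachment period and are then incubated 17.5 hours at 37 C.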

[7] = qHTS assay to identify small molecule agonists of the hypoxia (HIF-1) signaling pathway - cell viability counter screen (AID 1224844; calls by dose curve; further: nearly all actives have a fitted effect of over 50% in size; further: potency means the concentration at half of the fitted maximal effect)
How it was run: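 Viability counter screen: HRE-bla ME-180 cells plated 5 hrs before compound addition, treated 17 hrs at 37C and 5% CO2, then CellTiter-Glo added after the FRET reporter read; luminescence after 30 min.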

[8] = biological target: Nuclear receptor subfamily 1 group I member 3 (Homo sapiens) (UniProt Q14994); test: qHTS assay to identify small molecule antagonists of the constitutive androstane receptor (CAR) signaling pathway (AID 1224838); further: nearly all actives have a fitted effect of over 40% in size; further: potency means the concentration at half of the fitted maximal effect
How it was run: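 Luminescence from a CYP2B6-2.2kb promoter reporter in hCAR-expressing HepG2 cells reflects CAR signaling. Cells received compounds at 15 concentrations and 50 nM CITCO (final), then incubated 24 h at 37 C/5% CO2.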

[9] = qHTS assay to identify small molecule antagonists of the estrogen related receptor signaling pathway with the pleiotropic PPARgamma coactivator (PGC) from Tox21 10K library (AID 1224841; call rule not given here; further: actives are mostly falling curves and most rising ones were filed inactive; nearly all actives have a fitted effect of over 50% in size; further: potency means the concentration at half of the fitted maximal effect)
How it was run: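 Cells stably carrying the PGC/ERR reporter, seeded at 2,000 per well, received pin-transferred compounds 6 h post-plating. Exposure lasted 18 h at 37 C. Signal: One-Glo luminescence.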

[10] = qHTS assay to identify small molecule agonists of the estrogen related receptor signaling pathway with the pleiotropic PPARgamma coactivator (PGC) from Tox21 10K library (AID 1224842); further: nearly all actives have a fitted effect of over 15% in size; further: potency means the concentration at half of the fitted maximal effect
How it was run: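 PGC/ERR reporter cell line, 2,000 cells per well, incubated 6 h at 37 C before 23 nL compound in DMSO was added. After 18 h at 37 C, One-Glo luminescence read following 30 min at room temperature.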

Chain of Thyrotropin receptor (Homo sapiens) (P16473 whole entry, looked up): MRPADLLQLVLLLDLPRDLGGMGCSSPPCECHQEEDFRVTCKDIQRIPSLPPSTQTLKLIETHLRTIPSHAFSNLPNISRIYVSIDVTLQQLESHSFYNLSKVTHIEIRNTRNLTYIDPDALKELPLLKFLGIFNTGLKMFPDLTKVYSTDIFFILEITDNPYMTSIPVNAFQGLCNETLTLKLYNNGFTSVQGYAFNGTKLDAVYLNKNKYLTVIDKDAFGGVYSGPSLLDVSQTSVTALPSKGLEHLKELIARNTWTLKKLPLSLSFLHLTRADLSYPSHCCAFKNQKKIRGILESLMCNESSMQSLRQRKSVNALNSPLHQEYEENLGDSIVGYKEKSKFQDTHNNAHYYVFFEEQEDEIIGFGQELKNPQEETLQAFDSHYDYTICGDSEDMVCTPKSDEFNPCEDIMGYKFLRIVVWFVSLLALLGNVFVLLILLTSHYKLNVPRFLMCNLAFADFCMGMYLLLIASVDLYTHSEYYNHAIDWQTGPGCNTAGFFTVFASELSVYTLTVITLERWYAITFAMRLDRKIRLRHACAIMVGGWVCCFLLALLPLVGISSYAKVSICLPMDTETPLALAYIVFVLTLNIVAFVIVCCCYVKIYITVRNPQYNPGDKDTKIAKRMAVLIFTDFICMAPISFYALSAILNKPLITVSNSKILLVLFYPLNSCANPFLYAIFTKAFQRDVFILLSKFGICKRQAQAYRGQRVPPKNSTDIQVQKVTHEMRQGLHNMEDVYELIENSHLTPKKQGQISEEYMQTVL
Chain of Nuclear receptor subfamily 1 group I member 3 (Homo sapiens) (Q14994 whole entry, looked up): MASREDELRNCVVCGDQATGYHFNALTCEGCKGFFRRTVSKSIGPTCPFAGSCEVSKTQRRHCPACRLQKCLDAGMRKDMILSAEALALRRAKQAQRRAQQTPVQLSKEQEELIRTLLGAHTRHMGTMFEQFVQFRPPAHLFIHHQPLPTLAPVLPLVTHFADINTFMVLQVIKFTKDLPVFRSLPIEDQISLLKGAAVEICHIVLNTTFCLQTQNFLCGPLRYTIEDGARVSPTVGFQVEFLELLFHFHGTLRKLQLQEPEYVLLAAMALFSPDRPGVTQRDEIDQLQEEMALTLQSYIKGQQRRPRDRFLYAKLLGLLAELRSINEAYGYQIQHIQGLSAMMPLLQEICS
Chain of Luciferin 4-monooxygenase (Photinus pyralis) (P08659 whole entry, looked up): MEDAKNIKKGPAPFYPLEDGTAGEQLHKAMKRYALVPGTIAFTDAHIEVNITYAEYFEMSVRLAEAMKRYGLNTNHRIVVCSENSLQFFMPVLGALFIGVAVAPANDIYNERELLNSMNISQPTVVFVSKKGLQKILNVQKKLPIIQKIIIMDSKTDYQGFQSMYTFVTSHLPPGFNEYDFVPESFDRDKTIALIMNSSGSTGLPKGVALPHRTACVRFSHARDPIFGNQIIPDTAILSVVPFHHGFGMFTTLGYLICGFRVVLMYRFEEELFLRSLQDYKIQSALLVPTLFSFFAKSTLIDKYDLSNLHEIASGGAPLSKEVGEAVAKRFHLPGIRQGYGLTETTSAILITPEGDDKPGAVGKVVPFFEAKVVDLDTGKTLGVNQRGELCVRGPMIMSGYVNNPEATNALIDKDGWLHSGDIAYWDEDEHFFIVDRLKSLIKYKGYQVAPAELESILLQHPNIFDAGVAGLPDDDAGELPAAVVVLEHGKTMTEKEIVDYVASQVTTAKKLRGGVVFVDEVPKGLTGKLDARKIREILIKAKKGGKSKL

CNCCCN1c2ccccc2CCc2ccccc21
Potency [1]: inactive
Potency [2]: inactive
Potency [3]: inactive

O=[N+]([O-])c1ccc2[nH]ncc2c1
Potency [4]: inactive
Potency [5]: inactive
Potency [6]: inactive
Potency [3]: inactive
Potency [7]: inactive

CCCCCCCCCc1ccc(OCCOCCO)cc1
Potency [4]: 6.44 µM (active)
Potency [5]: 5.74 µM (active)
Potency [8]: inactive
Potency [2]: inactive
Potency [6]: 10.2 µM (active)
Potency [7]: inactive

CC(=O)[O][Al][O]C(C)=O
Potency [4]: inactive
Potency [5]: inactive
Potency [6]: inactive
Potency [9]: inactive
Potency [10]: inactive
Potency [7]: inactive

Cc1cccc(Nc2ccccc2)c1
Potency [4]: inactive
Potency [5]: inactive
Potency [8]: inactive
Potency [6]: inactive
Potency [7]: inactive

CCCNCC(O)COc1ccccc1C(=O)CCc1ccccc1 (configuration not stated)
Potency [4]: inactive
Potency [5]: inactive
Potency [8]: inactive
Potency [2]: inactive
Potency [6]: inactive
Potency [3]: inactive
Potency [7]: inactive

CCCCc1nc2cccnc2n1Cc1ccc(-c2ccccc2-c2nnn[nH]2)cc1
Potency [4]: inactive
Potency [8]: inactive
Potency [2]: inactive
Potency [3]: inactive
Potency [7]: inactive

CCCOC(C(=O)OC1CCN(C)CC1)(c1ccccc1)c1ccccc1
Potency [4]: inactive
Potency [2]: inactive
Potency [9]: inactive
Potency [10]: inactive
Potency [3]: inactive

C[C@@H]1C[C@H]2O[C@@]3(O[C@@H]2C(C)(C)O)[C@H](O)[C@@]2(C)[C@@H]4CC[C@H]5C(C)(C)[C@@H](O[C@@H]6OC[C@@H](O)[C@H](O)[C@H]6O)CC[C@@]56C[C@@]46CC[C@]2(C)[C@@H]13
Potency [5]: inactive
Potency [8]: inactive
Potency [6]: inactive
Potency [9]: inactive
Potency [10]: inactive
Potency [3]: inactive
Potency [7]: inactive

ClCCOCCOCCCl
Potency [4]: inactive
Potency [9]: inactive
Potency [10]: inactive
Potency [3]: inactive
Potency [7]: inactive

O=C(OCCCCCCOC(=O)c1ccccc1)c1ccccc1
Potency [5]: inactive
Potency [8]: inactive
Potency [2]: inactive
Potency [6]: inactive
Potency [9]: inactive
Potency [10]: inactive
Potency [7]: inactive

O[C@@H](COc1cccc2ncccc12)CN1CCN(C2c3ccccc3[C@@H]3[C@H](c4ccccc42)C3(F)F)CC1 (some centres not stated)
Potency [2]: inactive
Potency [3]: 11.9 µM (active)
Potency [7]: inactive

Cc1ccccc1S(=O)(=O)O
Potency [4]: inactive
Potency [3]: inactive
Potency [7]: inactive

CC(C)Cc1ccc(C(C)C(=O)OCc2ccccn2)cc1 (configuration not stated)
Potency [5]: inactive
Potency [7]: inactive

Cc1ccc(C(C)OC(=O)C2(C)CCC(C(=O)O)C2(C)C)cc1 (configuration not stated)
Potency [4]: inactive
Potency [5]: inactive
Potency [6]: inactive
Potency [3]: inactive
Potency [7]: inactive

O=C(OCCc1ccccc1)c1ccccc1
Potency [4]: inactive
Potency [8]: inactive
Potency [2]: inactive
Potency [6]: inactive
Potency [3]: inactive

O=[N+]([O-])c1cccc(S(=O)(=O)O)c1
Potency [9]: 55.3 µM (active)
Potency [10]: inactive
Potency [7]: inactive

CCCCC(CC)COC(=O)COc1ccc(Cl)cc1Cl (configuration not stated)
Potency [4]: inactive
Potency [5]: inactive
Potency [6]: inactive
Potency [3]: inactive
Potency [7]: inactive

CCCCCCCCCCCCCCOS(=O)(=O)O
Potency [5]: inactive
Potency [8]: inactive
Potency [6]: inactive
Potency [9]: inactive
Potency [10]: inactive
Potency [7]: 54.9 µM (active)

C=CC(=O)OCCOc1ccccc1
Potency [4]: inactive
Potency [5]: inactive
Potency [9]: inactive
Potency [10]: 68.5 µM (active)
Potency [3]: inactive

CCOc1ccc(N=Nc2ccc(/C=C/c3ccc(N=Nc4ccc(OCC)cc4)cc3S(=O)(=O)O)c(S(=O)(=O)O)c2)cc1
Potency [4]: 24 µM (active)
Potency [5]: 21.4 µM (active)
Potency [6]: 47.8 µM (active)
Potency [3]: inactive
Potency [7]: inactive

O=C(O)C1(C(=O)Nc2ccc(Cl)cc2Cl)CC1
Potency [5]: inactive
Potency [3]: inactive
Potency [7]: inactive

O=C(O)c1ccc(S(=O)(=O)O)cc1C(=O)O
Potency [4]: inactive
Potency [5]: inactive
Potency [10]: inactive
Potency [3]: inactive
Potency [7]: inactive

COc1cc2nc(N(C)CCCNC(=O)C3CCCO3)nc(N)c2cc1OC (configuration not stated)
Potency [5]: inactive
Potency [9]: 15 µM (active)
Potency [10]: inactive
Potency [3]: inactive
Potency [7]: inactive

Cc1nn(C)c(Oc2ccccc2)c1/C=N/OCc1ccc(C(=O)OC(C)(C)C)cc1
Potency [6]: inactive
Potency [10]: inactive
Potency [7]: inactive

N=c1ccn2c(n1)O[C@H]1[C@H](O)[C@@H](CO)O[C@H]12
Potency [5]: inactive
Potency [6]: inactive
Potency [9]: inactive
Potency [10]: inactive
Potency [3]: inactive
Potency [7]: inactive

CCCCOC(=O)CCCCCCCC(=O)OCCCC
Potency [8]: inactive
Potency [2]: inactive
Potency [6]: inactive
Potency [9]: inactive
Potency [10]: inactive
Potency [3]: inactive
Potency [7]: inactive

CCOC(=O)C1=C[C@]2(CC)CCCN3CCc4c(n1c1ccccc41)[C@@H]32
Potency [4]: inactive
Potency [6]: inactive
Potency [3]: 18.8 µM (active)

CCCCC/C=C\C/C=C\CCCCCCCC(=O)NC(C)c1ccccc1 (configuration not stated)
Potency [4]: inactive
Potency [8]: inactive
Potency [6]: inactive
Potency [10]: inactive
Potency [3]: inactive
Potency [7]: inactive

CN(Cc1ccc(C(C)(C)C)cc1)Cc1cccc2ccccc12
Potency [5]: inactive
Potency [8]: inactive
Potency [2]: inactive
Potency [6]: inactive
Potency [7]: inactive

O=C(O)c1ccco1
Potency [4]: inactive
Potency [5]: inactive
Potency [6]: inactive
Potency [3]: inactive
Potency [7]: inactive

Cc1ccc(N=Nc2c(O)c(C(=O)O)cc3ccccc23)c(S(=O)(=O)O)c1
Potency [2]: inactive
Potency [3]: inactive
Potency [7]: inactive

CCCCCCCCCCO[C@@H]1O[C@H](CO)[C@@H](O)[C@H](O)[C@H]1O
Potency [4]: inactive
Potency [6]: inactive
Potency [7]: inactive

CCN(CC)c1ccc(C(=C2C=CC(=[N+](CC)CC)C=C2)c2cc(S(=O)(=O)O)ccc2S(=O)(=O)[O-])cc1
Potency [8]: 11.9 µM (active)
Potency [2]: inactive
Potency [9]: 11.9 µM (active)
Potency [10]: inactive

C[Si](C)(CCCN)O[Si](C)(C)CCCN
Potency [4]: inactive
Potency [8]: inactive
Potency [2]: inactive
Potency [6]: inactive
Potency [9]: inactive
Potency [10]: inactive
Potency [3]: inactive
Potency [7]: inactive

O=C1OC(=O)C2C3C=CC(C3)C12 (configuration not stated)
Potency [5]: inactive
Potency [6]: inactive
Potency [7]: inactive

— PubChem BioAssay (Tox21)
